Hit rate of the full screen: of about 310,000 compounds, about 14,000 (4.5%) showed an effect of 50% or more. Effects have a minus sign here. The entries come from a sample that favours strong results as a whole.
biological target: human ether-à-go-go-related gene (hERG) potassium channel (human, UniProt Q12809); assay: primary screen, population patch clamp on CHO cells stably expressing hERG; higher = less effect of the substance
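Note: peak tail current of the secondary pulse compared with the same well before compound.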

Sequence of human ether-à-go-go-related gene (hERG) potassium channel (Q12809 whole entry, looked up): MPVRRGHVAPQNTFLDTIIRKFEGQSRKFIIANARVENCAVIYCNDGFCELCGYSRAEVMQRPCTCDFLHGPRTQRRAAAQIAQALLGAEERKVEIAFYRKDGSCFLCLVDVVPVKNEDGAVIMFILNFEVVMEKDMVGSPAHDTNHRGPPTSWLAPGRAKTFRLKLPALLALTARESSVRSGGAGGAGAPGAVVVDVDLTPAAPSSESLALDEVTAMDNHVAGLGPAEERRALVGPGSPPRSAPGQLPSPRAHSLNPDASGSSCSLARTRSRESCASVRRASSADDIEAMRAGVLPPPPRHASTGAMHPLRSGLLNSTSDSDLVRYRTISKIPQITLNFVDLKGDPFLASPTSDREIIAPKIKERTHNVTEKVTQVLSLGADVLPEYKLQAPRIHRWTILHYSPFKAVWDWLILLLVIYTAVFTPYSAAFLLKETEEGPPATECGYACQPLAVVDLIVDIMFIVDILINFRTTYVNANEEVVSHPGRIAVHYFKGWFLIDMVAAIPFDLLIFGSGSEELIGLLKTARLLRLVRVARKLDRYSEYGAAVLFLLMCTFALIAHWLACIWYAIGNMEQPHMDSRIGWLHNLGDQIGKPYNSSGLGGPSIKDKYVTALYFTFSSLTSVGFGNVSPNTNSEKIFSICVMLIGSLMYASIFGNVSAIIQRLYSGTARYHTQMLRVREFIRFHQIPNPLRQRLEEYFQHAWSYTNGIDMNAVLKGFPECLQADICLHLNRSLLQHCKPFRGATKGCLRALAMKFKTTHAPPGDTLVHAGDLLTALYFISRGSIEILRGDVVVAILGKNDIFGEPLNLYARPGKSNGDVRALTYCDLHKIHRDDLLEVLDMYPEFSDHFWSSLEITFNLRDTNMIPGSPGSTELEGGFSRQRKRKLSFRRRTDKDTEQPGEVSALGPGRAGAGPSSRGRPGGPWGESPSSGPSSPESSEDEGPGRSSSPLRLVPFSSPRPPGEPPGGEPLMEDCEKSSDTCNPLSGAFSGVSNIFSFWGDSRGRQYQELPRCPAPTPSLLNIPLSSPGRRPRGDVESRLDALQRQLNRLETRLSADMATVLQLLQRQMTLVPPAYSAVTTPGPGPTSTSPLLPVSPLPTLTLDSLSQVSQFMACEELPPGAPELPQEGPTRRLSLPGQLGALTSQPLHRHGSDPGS

SMILES | hERG current change (%, negative = inhibition) at 10uM
Cc1ccc(S(=O)(=O)N(C)C)cc1-n1c(SCC(=O)Nc2ccc(F)c(F)c2F)nc2ccccc2c1=O | 8.58%
CCc1nnc(NC(=O)CN2CCN(c3nc(-c4ccccc4)cs3)CC2)s1 | -11.8%
COc1ccc(Cl)c2sc(N(Cc3cccnc3)C(C)=O)nc12 | 13.2%
Nc1ccc2ncccc2c1N | 6.47%
O=C(CCN1C(=O)NC2(CCCC2)C1=O)Nc1cccc(S(=O)(=O)N2CCOCC2)c1 | 10.7%
N#CC1=CN(Cc2ccccc2)C=C(/C=N/Nc2ccccc2)C1 | -5.72%
CCCn1c(C)c(C(=O)OCC)c(O)c(-c2ccccc2)c1=O | 19.5%
CSc1ccc(/C=N/NC(=O)CN2CCN(Cc3ccc(C)cc3)CC2)cc1 | -63.2%
O=C(CNC(=O)Cc1ccc(Cl)cc1)NCC(=O)N1CCCCC1 | 17.9%
CCN(Cc1ccccc1)C(=O)C1CCN(Cc2ccc(SC)cc2)CC1.O=C(O)C(=O)O | -71.8%
O=C(C[n+]1cc2ccccc2c2ccccc21)c1ccccc1.[Br-] | -73.8%
COc1ccc(N2CCN(C(=O)C3CC(=O)N(c4ccc(C)cc4)C3)CC2)cc1 (stereo not drawn) | -35.1%
CCCCn1cnc2cc(NCc3ccncc3)ccc21 | -1.31%
CCCCn1c(N)c(N(CCOC)C(=O)c2ccco2)c(=O)[nH]c1=O | 0.12%
CSc1snnc1-c1ccccc1 | 25.6%
Cc1cccnc1NC(=O)C1CCN(S(=O)(=O)c2ccc3c(c2)CCC(=O)N3)CC1 | 16.1%
CC(C)(C)c1ccc(OCCCNCc2ccccc2)cc1.O=C(O)C(=O)O | -19.5%
COC(=O)c1ccc(Oc2coc3cc(OCc4cnn(-c5ccccc5)c4)ccc3c2=O)cc1 | 7.07%
COCCCn1cnnc1SCc1nc2sc(C(C)=O)c(C)c2c(=O)[nH]1 | -17%
CC(C)(C)c1ccc(C(=O)NNC(=O)c2ccncc2)cc1 | 15.5%
CNc1ccc(NC(C)=O)cc1[N+](=O)[O-] | 1.68%

SMILES | hERG current change (%, negative = inhibition) at 10uM
CC1CCCCN1Cc1ccc(N)cc1 (stereo not drawn) | 12.7%
Cc1cc[n+](CC[n+]2ccc(C)cc2)cc1.[Br-] | 16.7%
CC(=O)c1c(N2CCN(c3ccc(F)cc3)CC2)nc(=S)n(-c2ccccc2)c1C | -75%
CN1CCN(CCc2nc3cc(NC(=O)COc4ccc(Cl)cc4)ccc3n2C)CC1 | -61%
O=C(N/N=C/c1c(O)ccc2ccccc12)c1cccnc1 | 7.7%
COc1ccc(-c2nnc(SCC(=O)Nc3sc4c(c3C#N)CCCC4)n2-c2ccccc2)cc1 | 15.4%
CCOc1ccc(S(=O)(=O)N2CCCCC2)cc1NC(=O)CN1C(=O)NC(CC)(c2ccccc2)C1=O (stereo not drawn) | -15%
CCn1c(=O)cc(OCC(=O)NCCCN2CCN(c3cccc(Cl)c3)CC2)c2ccccc21 | -61.1%
CSc1ccc(C2Nc3ccccc3-c3cc(C)nn32)cc1 (stereo not drawn) | -3.75%
COc1ccccc1C1(CCN=Cc2ccc(N(C)C)cc2)CCOC(C)(C)C1 (stereo not drawn) | -2.03%
Cn1c(=O)cc(OCC(=O)N2CCN(c3ccccc3F)CC2)c2ccccc21 | -17.5%
CC(C)(C)NC(=O)CCC1COc2ccccc2O1 (stereo not drawn) | -4.27%
COc1ccc2nc(NC(=O)Cn3cnc4ccccc4c3=O)sc2c1 | -4.49%
Cc1ccc(S(=O)(=O)NC23CC4CC(CC(C4)C2)C3)cc1 | 3.97%
CCCCOc1ccc(C(=O)C(CN2CCOCC2)c2ccccc2)cc1 (stereo not drawn) | -1.42%
Cc1ccc(S(=O)(=O)Oc2cccc(N3C(=O)C4CC=CCC4C3=O)c2)cc1 (stereo not drawn) | -17.3%
N#C/C(=C\c1ccccc1[N+](=O)[O-])C(=O)NC1CCCCC1 | -13.9%
COc1cc(CN2CCC(N3CCC(C(=O)N4CCCC4)CC3)CC2)cc2c1OCO2 | -17.6%
COc1ccc(NS(=O)(=O)c2cnc[nH]2)cc1 | 17.4%
CC1CCCN(CCCOc2ccc([N+](=O)[O-])cc2)C1.O=C(O)C(=O)O (stereo not drawn) | -74.7%
Cn1c(=O)[nH]c(=O)c2c1nc(SCCC(=O)O)n2Cc1cccc(Br)c1 | 1.52%
